PubChem BioAssay AID624483 (NMMLSC, 2012)
In all, about 360,000 compounds went through this assay and about 11,000 (3.1%) were called active. Another 2% or so got no clear call; they are omitted. Shown is part of a subset that was picked to be rich in actives. Unmarked numbers belong to inactive results. Cut-off read from the data, not from the text of the source: active = fluorescence intensity above about 16000; inconclusive = no clear call, values can overlap the other calls; inactive = below that.

Assay: compound fluorescence in toxin protease inhibitor counterscreen, primary screen, artefact control for toxin protease inhibitor project, biochemical, multiplex microsphere, HTS (AID 624483)
Details: compound autofluorescence counterscreen, microsphere flow cytometry; active compounds read high

Compared with CCOC(=O)C1=C(CN2CCCCCC2)NC(=O)NC1c1cccc([N+](=O)[O-])c1 (configuration not stated), CCOC(=O)C1=C(CN2CCc3ccccc32)NC(=O)NC1c1cccc([N+](=O)[O-])c1 (configuration not stated) is higher in fluorescence intensity: 4620 for the first, 15000 for the second.

First: CCOC(=O)C1=C(CNC2CCCCC2)NC(=O)NC1c1cc(C)ccc1C (configuration not stated)
Second: CCOC(=O)C1=C(c2ccccc2)NC(=O)NC1c1cc(OC)c(OC)cc1OC (configuration not stated)
The fluorescence intensity of the first is higher: 4280 for the first, 2970 for the second.

First: Cc1ccccc1S(=O)(=O)NC(=O)C1(C)CCN1C(=O)C1(c2ccccc2)CCCC1 (configuration not stated)
Second: Cc1noc(C)c1C(=O)N1CCC1(C)C(=O)NS(=O)(=O)c1ccc(C#N)cc1 (configuration not stated)
The fluorescence intensity of the first is lower: 2830 for the first, 3990 for the second.

Compared with COc1ccc(C(=O)Nc2c(N)nc(SCC(=O)N3CCC(C)CC3)[nH]c2=O)cc1OC, COc1cccc(C(=O)NC(=O)Nc2nc(C)cc(C(F)(F)F)n2)c1 is higher in fluorescence intensity: 4500 for the first, 4900 for the second.

Compared with COc1cncc(-c2cnc3sc(NCCc4ccccn4)nn23)c1, COc1ccc(C)c(Cn2c(-c3nonc3N)nc3ccccc32)c1 is higher in fluorescence intensity: 3330 for the first, 8560 for the second.

Going from O=C1Cc2ccccc2Sc2ccc(Cl)cc21 to Cc1cc(Cl)ccc1-c1nc(NCCN(C)C)nc2ccsc12, the fluorescence intensity falls from 6230 to 2870.

Compared with CC(=O)Nc1cncc(-c2ccccc2CO)n1, O=C(CNC(=O)c1ccccc1F)c1ccc(Br)cc1 is higher in fluorescence intensity: 3670 for the first, 4100 for the second.

Going from Cc1cc(Cl)nc(NC(=O)Nc2cccc(Cl)c2)n1 to Cc1cc(C)cc(NC(=O)CSCc2cnn(-c3ccccc3)c2-n2cccc2)c1, the fluorescence intensity rises from 3440 to 3720.

First: CSc1ccc(CN2CCC2(C)C(=O)NCc2ccccc2Br)cc1 (configuration not stated)
Second: O=C(CSCc1ccccc1)Nc1ccccc1
The fluorescence intensity of the first is higher: 3880 for the first, 3440 for the second.

Compared with OC[C@@H]1CN(Cc2ccc(Cl)cc2)C[C@H](n2cnc3c(NCc4ccncc4)ncnc32)O1, OC1CCCN(c2ncnc3c2nnn3Cc2c(F)cccc2Cl)C1 (configuration not stated) is higher in fluorescence intensity: 3720 for the first, 4220 for the second.

Compared with O=C(O)CCn1c(Cc2ccccc2)nc2ccccc21, CCc1nc2ccc(C(=O)NC3CCN(Cc4ccccc4)CC3)cn2c1N(CC)CCOC is lower in fluorescence intensity: 4070 for the first, 3640 for the second.

In the case of CCOC(=O)C1=C(CN2CCc3ccccc32)NC(=O)NC1c1ccc(Cl)cc1 (configuration not stated), the fluorescence intensity is reported as 23500 (active).
With CCOC(=O)C1=C(CN2CCc3ccccc32)NC(=O)NC1c1cc(C)ccc1C (configuration not stated) the fluorescence intensity was 23800 (active).
With Cc1cc(C)nc(NC(=O)Nc2ccccc2C(F)(F)F)n1 the fluorescence intensity was 21400 (active).
With Nc1nonc1-c1nc2ccccc2n1CCC(=O)O the fluorescence intensity was 23600 (active).
In the case of CC(=O)Nc1ccc(NC(=O)CSCc2cnn(-c3ccccc3)c2-n2cccc2)cc1, the fluorescence intensity is reported as 21800 (active).
